Measured values from PubChem BioAssay AID651744 (Broad Institute, 2012).
The campaign covered roughly 5,600 compounds. About 3,100 (55%) were called active. About 3% were inconclusive and are not listed. The set was probably picked from earlier hits. The list is a sample of the results. Unmarked numbers belong to inactive results.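 How the source made its calls: active means mean loss of cell viability signal at or above a set limit, and enough replicates individually reaching it; inconclusive means meets only the mean limit or only the replicate share; inactive means meets neither condition.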

Assay: viability loss of mouse 3T3 cells – cell-based, cherry-pick, single point, set 2, cytotoxicity control, confirmation (AID 651744);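 further: 0% = median of neutral control wells and 100% = median of positive control wells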
Conditions: NIH/3T3 viability, CellTiter-Glo ATP luminescence, 90 h; at 24.9 µM; stronger effect = higher value

Compound | inhibition
C[C@H](CO)N1C[C@H](C)[C@@H](CN(C)S(=O)(=O)c2cccc(F)c2)OCc2ccccc2-c2c(n(C)c3ccccc23)C1=O | 4.71%
C[C@@H]1CN([C@@H](C)CO)S(=O)(=O)c2ccc(C#CCC3CCCC3)cc2O[C@H]1CN(C)C(=O)CC1CC1 | 104% (active)
C/C=C/c1ccc([C@H]2[C@@H](CNC(C)C)N(c3nc(CC)cs3)[C@H]2CO)cc1 | 103% (active)
O=C(c1ccccn1)N1CC[C@@H]2[C@H]1c1cc(-c3ccccc3)ccc1N[C@@H]2CO | 7.5%
C[C@H](CO)N1C[C@H](C)[C@H](CN(C)S(=O)(=O)c2cccc(F)c2)Oc2ncc(/C=C/c3ccccc3)cc2C1=O | 76% (active)
CN1C(=O)c2cc(NC(=O)c3cnccn3)ccc2OC[C@@H]2O[C@@H](CC(=O)N[C@H]3CCN(Cc4ccccc4)C3)CC[C@H]21 | -12.6%
C[C@H](CO)N1C[C@H](C)[C@H](CN(C)C(=O)Nc2cccc3ccccc23)Oc2ncc(C#Cc3ccccc3)cc2C1=O | 105% (active)
CC(C)CC#Cc1ccc2c(c1)O[C@H](CN(C)S(=O)(=O)c1cccc(F)c1)[C@@H](C)CN([C@@H](C)CO)S2(=O)=O | 105% (active)
C[C@@H]1CN([C@@H](C)CO)S(=O)(=O)c2ccc(-c3ccncc3)cc2O[C@@H]1CN(C)C(=O)Nc1ccc(F)cc1 | 21.8%
C[C@@H]1CN([C@H](C)CO)C(=O)c2cccc(NC(=O)c3cnccn3)c2O[C@@H]1CN(C)Cc1ccc(C(=O)Nc2ccccc2N)cc1 | 68.5% (active)
C[C@H](CO)N1C[C@H](C)[C@@H](CN(C)S(=O)(=O)c2ccccc2)Oc2ncc(C#Cc3ccccc3F)cc2C1=O | 69.9% (active)
COc1ccccc1C#Cc1ccc([C@@H]2[C@H](CO)N3CCCCN(C(=O)C4CC4)C[C@@H]23)cc1 | 100% (active)
CCCN(C)C[C@@H]1Oc2cc(C#Cc3ccc(F)cc3)ccc2S(=O)(=O)N([C@H](C)CO)C[C@H]1C | 105% (active)
CN1C(=O)c2cc(NC(=O)c3cnccn3)ccc2OC[C@@H]2O[C@H](CC(=O)N[C@@H]3CCN(Cc4ccccc4)C3)CC[C@@H]21 | -11.4%
COc1ccc(CCN(C)C(=O)C2CCCN(Cc3ccc(OC)c(OC)c3)C2)cc1OC (stereo unspecified) | 2.44%
C[C@H](CO)N1C[C@H](C)[C@@H](CN(C)S(=O)(=O)c2ccc(F)cc2)Oc2cc(C3=CCCC3)ccc2S1(=O)=O | 45.4% (active)
O=C(C[C@@H]1C[C@@H]2c3cc(NC(=O)c4ccc5c(c4)OCO5)ccc3O[C@@H]2[C@@H](CO)O1)NCc1ccc(Cl)cc1 | 14.5%
O=C(C[C@@H]1C[C@H]2c3cc(NC(=O)C4CCC4)ccc3O[C@H]2[C@@H](CO)O1)NCc1ccc2c(c1)OCO2 | -13.1%
O=C(c1cccc(F)c1)N1CCCCN2[C@H](CO)[C@H](c3ccc(-c4ccncc4)cc3)[C@H]2C1 | -0.739%
C[C@@H]1CN([C@H](C)CO)S(=O)(=O)c2ccc(C3=CCCC3)cc2O[C@H]1CN(C)Cc1ccccc1F | 106% (active)

Compound | inhibition
OC[C@@H]1Nc2ccc(-c3cccc(F)c3)cc2[C@H]2[C@@H]1CCN2Cc1ccncc1 | 43.3% (active)
OC[C@@H]1[C@H](c2ccc(C#Cc3ccccc3)cc2)[C@@H]2CN(Cc3cncnc3)CCCCN12 | 104% (active)
COc1ccccc1C#Cc1ccc([C@H]2[C@H](CO)N3CCCCN(C(=O)C4CCC4)C[C@@H]23)cc1 | 105% (active)
CC(C)C#Cc1ccc2c(c1)O[C@H](CN(C)Cc1ccccc1)[C@H](C)CN([C@@H](C)CO)S2(=O)=O | 106% (active)
O=S(=O)(c1ccccc1)N1CC[C@@H]2[C@H]1c1cc(C#Cc3cccc(F)c3)ccc1N[C@@H]2CO | 72.4% (active)
COc1ccc(NC(=O)N2CC[C@@H]3[C@@H](CO)N(C)c4ccc(-c5cccc(F)c5)cc4[C@@H]32)cc1 | 20.7%
COCCNC[C@@H]1[C@H](c2ccccc2)[C@H](CO)N1c1nc(C)c(C)s1 | 5.9%
N#C[C@@H]1[C@@H](c2ccc(C#Cc3cccc(F)c3)cc2)[C@@H](CO)N1C(=O)C1CCC1 | 22.8%
N#C[C@@H]1[C@@H](c2ccc(/C=C/c3ccccc3)cc2)[C@@H](CO)N1C(=O)C1CC1 | 48.2% (active)
COc1cccc(S(=O)(=O)N2C[C@@H](O)COC[C@@H]3O[C@H](CC(=O)Nc4ccccc4)CC[C@H]32)c1 | 26.4%
C[C@@H]1CN([C@@H](C)CO)C(=O)Cc2cc(NC(=O)C3CCCCC3)ccc2O[C@@H]1CN(C)Cc1ccc(C(=O)Nc2ccccc2N)cc1 | 59.4% (active)
CCC(=O)N1CC[C@@H]2[C@@H](CO)N(C)c3ccc(-c4ccc(F)cc4)cc3[C@@H]21 | 12.2%
CC(C)(C)[S@@](=O)N1Cc2cc(C(=O)NCc3ccc4c(c3)OCO4)nc(-c3cccc(-c4ccccc4)c3)c2[C@H]1CCO | 49% (active)
C[C@@H]1CCCCO[C@@H](CN(C)CC2CC2)[C@H](C)CN([C@H](C)CO)C(=O)c2cc(NC(=O)C3CCCCC3)ccc2O1 | -28.9%
COc1ccc(C#Cc2ccc([C@@H]3[C@@H](CO)N4CCCCN(C(=O)c5ccncc5)C[C@@H]34)cc2)cc1 | 97.5% (active)
CCC(=O)N1CCCCN2[C@H](C1)[C@@H](c1ccc(/C=C/c3ccccc3)cc1)[C@@H]2CO | 103% (active)
COc1cccc(C#Cc2ccc([C@@H]3[C@H](C#N)N[C@H]3CO)cc2)c1 | 61.1% (active)
C[C@@H]1CCCCO[C@H](CN(C)Cc2ccccc2)[C@@H](C)CN([C@@H](C)CO)C(=O)c2cc(NC(=O)Nc3ccc(F)cc3)ccc2O1 | 103% (active)
O=C(Nc1cc(Cl)cc(Cl)c1)N[C@H]1CC[C@@H](CCNS(=O)(=O)c2cccc(F)c2)O[C@H]1CO | 57.3% (active)
C[C@H](CO)N1C[C@H](C)[C@@H](CN(C)S(=O)(=O)c2ccccc2F)Oc2ncc(C#Cc3ccccc3F)cc2C1=O | 46.5% (active)

Compound | inhibition
C[C@H]1CN([C@@H](C)CO)S(=O)(=O)c2ccc(C#CC3CCCC3)cc2O[C@H]1CN(C)C(=O)Cc1ccncc1 | 103% (active)
C[C@@H]1CN([C@H](C)CO)S(=O)(=O)c2ccc(C#C[C@@H](C)O)cc2O[C@@H]1CN(C)Cc1ccc(-c2ccccc2)cc1 | 105% (active)
Cc1ccccc1-c1ccc([C@H]2[C@H]3CN(S(=O)(=O)c4ccc(F)cc4)CCCCN3[C@H]2CO)cc1 | 103% (active)
COc1ccccc1NC(=O)N1CCCCN2[C@H](C1)[C@H](c1ccc(-c3ccccc3)cc1)[C@@H]2CO | 14.8%
C[C@@H]1CCCCO[C@H](CN(C)C(=O)NC2CCCCC2)[C@H](C)CN([C@H](C)CO)C(=O)c2cc(NC(=O)Nc3ccc(F)cc3)ccc2O1 | 1.83%
O=S(=O)(Cc1ccccc1)N1CCCCN2[C@@H](CO)[C@H](c3ccc(-c4ccccc4)cc3)[C@@H]2C1 | 106% (active)
CCCC#Cc1ccc2c(c1)O[C@H](CN(C)C(=O)CC)[C@@H](C)CN([C@H](C)CO)S2(=O)=O | 48.4% (active)
C[C@@H]1CN([C@H](C)CO)S(=O)(=O)c2ccc(-c3cccc(C#N)c3)cc2O[C@@H]1CN(C)C(=O)Nc1ccccc1F | 77.8% (active)
COc1ccc(NC(=O)N(C)C[C@@H]2Oc3c(NC(=O)NC4CCCCC4)cccc3C(=O)N([C@@H](C)CO)C[C@@H]2C)cc1 | 2.03%
CNC[C@@H]1Oc2cc(C#CCC3CCCC3)ccc2S(=O)(=O)N([C@H](C)CO)C[C@H]1C | 105% (active)
C[C@@H]1CN([C@@H](C)CO)S(=O)(=O)c2ccc(C#Cc3ccc(F)cc3)cc2O[C@H]1CN(C)S(C)(=O)=O | 64.1% (active)
O=C(CN1CCOCC1)N1CCCCN2[C@@H](CO)[C@H](c3ccc(/C=C/c4ccccc4)cc3)[C@@H]2C1 | 92.5% (active)
C[C@H](CO)N1C[C@H](C)[C@@H](CN(C)Cc2ccc(C(=O)Nc3ccccc3N)cc2)Oc2c(NC(=O)c3ccc(-c4nccs4)cc3)cccc2C1=O | 42% (active)
CC(C)CC#Cc1ccc2c(c1)O[C@H](CN(C)C(=O)C1CC1)[C@@H](C)CN([C@@H](C)CO)S2(=O)=O | 34.8% (active)
C[C@@H]1CN([C@@H](C)CO)S(=O)(=O)c2ccc(C#Cc3ccccc3)cc2O[C@@H]1CN(C)C(=O)Nc1ccccc1 | 49.1% (active)
Cc1cccc(-c2ccc([C@@H]3[C@@H](CO)N4CCCCN(S(=O)(=O)c5cccs5)C[C@H]34)cc2)c1 | 95.2% (active)
COCC(=O)N(C)C[C@@H]1Oc2ncc(C#Cc3ccccc3OC)cc2C(=O)N([C@@H](C)CO)C[C@H]1C | 34.8% (active)
C[C@@H]1CN([C@H](C)CO)C(=O)c2cccc(NC(=O)NC3CCCCC3)c2O[C@H]1CN(C)Cc1ccc(C(F)(F)F)cc1 | 106% (active)
